Screening results deposited in PubChem by National Center for Advancing Translational Sciences (NCATS).
This is a sample that favours compounds with a hit; in the whole collection about 19% have one here.
HT1080-NT tox = qHTS for induction of synthetic lethality in tumor cells producing 2HG: qHTS for the HT-1080-NT fibrosarcoma cell line; AID 686970, 2013; hit rate 1.6% among 360,000; Potency, µM (series often up to 46.1 µM), inactives show top-dose activity, negative = less viability, usual class: cytotoxic; HT-1080-NT fibrosarcoma viability, CellTiter-Glo ATP luminescence, 48 h;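 further: NT is the 2HG producing partner of a matched IDH1 knockdown line; 0% = DMSO-treated cells and -100% = media-only wells without cells; nearly all actives have a fitted effect of over 55% in size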
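Fibrosarcoma NT cells, 750 per well in 5% FBS RPMI, were exposed to compound for 48 hours. Viability: CellTiter-Glo luminescence.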
KB-3-1 tox = qHTS assay for MDR1-selective chemotherapeutics: Primary screen using the parental adenocarcinoma cell KB-3-1 | KB-3-1 viability, CellTiter-Glo ATP luminescence, 72 h | Potency, µM (titrated, usually from 46.1 µM), hits mostly cytotoxic | hit rate 1.4% among 400,000 | AID 1347075, 2019; further: nearly all actives have a fitted effect of over 60% in size
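Cells are dispensed, compounds pinned in, plates held at 37 °C for 72 h, then CellTiter-Glo is added and luminescence read after 10 minutes. Cell line: parental KB-3-1 in phenol-red-free DMEM, 10% FBS.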
HT1080 IDH1KD tx = qHTS for induction of synthetic lethality in tumor cells producing 2HG: qHTS for the HT-1080-IDH1KD cell line. HT-1080 IDH1 knockdown viability, ATP luminescence, 48 h. Potency, µM (highest dose often 46.1 µM), for the others: top-dose activity, negative = toxicity, hits mostly cytotoxic. hit rate 2% among 360,000. AID 686971, 2013;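 further: 0% = DMSO wells and -100% = cell-free medium wells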
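Luminescent ATP read-out (CellTiter-Glo, 10 min at room temperature) after 48 h compound exposure at 37 °C gave viability of IDH1-knockdown HT-1080 cells. Activity was normalised to DMSO and cell-free wells, then fitted as concentration-response curves.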
KB-V1 cytotox = qHTS assay for MDR1-selective chemotherapeutics: Primary screen using the drug-selected MDR subline cells KB-V1; KB-V1 MDR cells viability, CellTiter-Glo, 72 h; AID 1347076, 2019; hit rate 3.4% among 400,000; Potency, µM (titrated, usually from 46.1 µM), most hits filed as cytotoxic; further: nearly all actives have a fitted effect of over 60% in size
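Cells of the MDR subline KB-V1 are plated, dosed with compound at multiple concentrations, and incubated 72 h at 37 degrees C; CellTiter-Glo is then added and luminescence read after 10 min.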
DT40 TDP1 CPT = qHTS for Inhibitors of human tyrosyl-DNA phosphodiesterase 1 (TDP1): qHTS in cells in presence of CPT | chicken DT40 Tdp1-/-;hTDP1 cells + 20 nM CPT, ATP luminescence, 48 h | Potency, µM (highest dose often 46.2 µM), for the others: at the highest dose activity change, negative = growth inhibition, usual class: inhibitors | hit rate 12% among 420,000; further: nearly all actives have a fitted effect of over 55% in size
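Chicken DT40 Tdp1-/- cells complemented with human TDP1, 400 cells/well, exposed to compounds plus 20 nM camptothecin for at least 48 h at 37 C; viability read as ATP content by CellTiter-Glo luminescence.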
DT40 TDP1 no CPT = qHTS for Inhibitors of human tyrosyl-DNA phosphodiesterase 1 (TDP1): qHTS in cells in absence of CPT. DT40 Tdp1-/- hTDP1 cells, no CPT, ATP luminescence, 48 h. Potency, µM (titrated, usually from 46.2 µM), without a hit: top-dose activity change, negative = growth inhibition, actives largely listed as inhibitors. hit rate 15% among 420,000. AID 686978, 2013; further: nearly all actives have a fitted effect of over 55% in size
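Chicken DT40 Tdp1-/- cells complemented with human TDP1, screened without camptothecin (DMSO vehicle only), 400 cells/well. Compounds pin-transferred, cells incubated at 37 °C for at least 48 hr. Growth read as ATP-dependent luminescence (CellTiter-Glo, 30 min at RT).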
The depositor's hits bear a star; [ ] = remark or other dose. The call rests on the fitted dose curve; in most records, active means well fitted curve in the direction sought with a large enough effect; inconclusive means small, poorly fitted or top-dose-only effect, or another doubt; inactive means no such curve, though single readings can be large; an effect the other way counts as inactive or inconclusive. Unless noted, on the % scale 0 is the no-effect control and ±100 the full control effect; potency means the concentration at half of the fitted maximal effect.

COc1cc2c(cc1OC)C(COc1ccc(F)cc1)N(C(=O)c1ccc(S(=O)(=O)N3CCCC3)cc1)CC2 (centres undefined) was read as KB-3-1 tox inactive, KB-V1 cytotox inactive, DT40 TDP1 CPT inconclusive and DT40 TDP1 no CPT inconclusive.
Screening O=C(COC(=O)c1cc([N+](=O)[O-])ccc1NCCO)Nc1cccc(S(=O)(=O)N2CCCC2)c1 returned HT1080-NT tox -5%, KB-3-1 tox inactive, HT1080 IDH1KD tx 1%, KB-V1 cytotox inconclusive, DT40 TDP1 CPT 29µM* and DT40 TDP1 no CPT 13µM*.
Screening COc1ccc(CCCC(=O)Nc2ccc(F)cc2)cc1 returned HT1080-NT tox 12%, KB-3-1 tox inactive, HT1080 IDH1KD tx 5%, KB-V1 cytotox inactive, DT40 TDP1 CPT -23% and DT40 TDP1 no CPT -24%.
Screening O=C(CSC1=Nc2ccccc2N=C(c2ccc(F)cc2)C1)Nc1ccccc1 returned KB-3-1 tox inactive, KB-V1 cytotox inactive, DT40 TDP1 CPT inconclusive and DT40 TDP1 no CPT inconclusive.
Screening O=C(COc1ccc(Br)cc1CNCCCN1CCOCC1)Nc1ccccc1 returned HT1080-NT tox -29%, KB-3-1 tox inactive, HT1080 IDH1KD tx inconclusive, KB-V1 cytotox inactive, DT40 TDP1 CPT 16µM* and DT40 TDP1 no CPT 21µM*.
Screening ON=C1c2cc(OCCN3CCCCC3)ccc2-c2ccc(OCCN3CCCCC3)cc21 returned HT1080-NT tox 21µM*, KB-3-1 tox inconclusive, HT1080 IDH1KD tx 23µM*, KB-V1 cytotox inconclusive, DT40 TDP1 CPT 7.3µM* and DT40 TDP1 no CPT 8.2µM*.
`C=CCN(c1ccccc1)S(=O)(=O)c1cccc(C(=O)NNC(=O)c2ccncc2)c1` gave HT1080-NT tox 8%, KB-3-1 tox inactive, HT1080 IDH1KD tx 8%, KB-V1 cytotox inactive, DT40 TDP1 CPT -12% and DT40 TDP1 no CPT inconclusive.
Screening Cc1ccnc2c(Cl)c(Cl)ccc12 returned KB-3-1 tox inactive, KB-V1 cytotox inactive, DT40 TDP1 CPT -9% and DT40 TDP1 no CPT -26%.
Screening Cc1cccc(OCC(=O)Nc2c(C(=O)N3CCN(c4ccccc4)CC3)oc3ccccc23)c1 returned KB-3-1 tox inactive, KB-V1 cytotox inactive, DT40 TDP1 CPT inconclusive and DT40 TDP1 no CPT 23µM*.
Screening CCCN1CNc2c(c(=O)[nH]c(=S)n2CCc2c(OC)cccc2OC)C1 returned HT1080-NT tox 3%, HT1080 IDH1KD tx 16%, DT40 TDP1 CPT -25% and DT40 TDP1 no CPT -28%.
For S=c1nc[nH]c2c1ncn2-c1ccc(Cl)cc1 the results were HT1080-NT tox 6%, KB-3-1 tox inconclusive, HT1080 IDH1KD tx 19%, KB-V1 cytotox 10µM*, DT40 TDP1 CPT -3% and DT40 TDP1 no CPT -13%.
`COc1ccc(C2(CNC(=O)/C=C\c3ccco3)CCCC2)cc1OC` gave HT1080-NT tox 6%, KB-3-1 tox inactive, HT1080 IDH1KD tx 0%, KB-V1 cytotox inactive, DT40 TDP1 CPT 18µM* and DT40 TDP1 no CPT 29µM*.
`CC(=O)c1ccc(NC(=O)CSC2=Nc3ccccc3N=C(c3ccc(F)cc3)C2)cc1` gave KB-3-1 tox inactive, KB-V1 cytotox inactive, DT40 TDP1 CPT 16µM* and DT40 TDP1 no CPT 9.2µM*.
`COCCn1cnc2c1c(=O)n(CC(=O)NCC(F)(F)F)c(=O)n2Cc1ccccc1` gave HT1080-NT tox 6%, KB-3-1 tox inactive, HT1080 IDH1KD tx 13%, KB-V1 cytotox inactive, DT40 TDP1 CPT -3% and DT40 TDP1 no CPT 5%.
For O=C1NC[C@H](Cc2ccccc2)N(C[C@@H]2CCCN2C[C@H](Cc2ccc(O)cc2)N2C[C@H](Cc3ccc(O)cc3)N(CC3CCCCC3)C(=O)C2=O)C1=O the results were HT1080-NT tox inconclusive, KB-3-1 tox inactive, HT1080 IDH1KD tx inconclusive, KB-V1 cytotox inactive, DT40 TDP1 CPT inconclusive and DT40 TDP1 no CPT 23µM*.
C#CCN(C[C@@H]1[C@@H](OC(=O)NCc2ccccc2F)[C@@H](OC(=O)NCc2ccccc2F)CN(C(=O)OC(C)C)N1C(=O)OC(C)C)S(=O)(=O)c1ccc(C)cc1 was read as HT1080-NT tox 0%, KB-3-1 tox inactive, HT1080 IDH1KD tx 4%, KB-V1 cytotox inactive, DT40 TDP1 CPT 7.3µM* and DT40 TDP1 no CPT 7.3µM*.
`Cc1ccc(CNC(=O)C(C)n2nc(C)n3c(cc4sccc43)c2=O)cc1` (centres undefined) gave KB-3-1 tox inactive, KB-V1 cytotox inactive, DT40 TDP1 CPT -24% and DT40 TDP1 no CPT -29%.
CCN(Cc1ccccc1)C(=O)c1ccc(Cl)cc1[N+](=O)[O-] was read as HT1080-NT tox 0%, KB-3-1 tox inactive, HT1080 IDH1KD tx -2%, KB-V1 cytotox inactive, DT40 TDP1 CPT -10% and DT40 TDP1 no CPT -3%.
Screening CN(Cc1ccccc1)C(=O)c1ccc2c(c1)N(Cc1ccccc1F)C(=O)c1ccccc1S2(=O)=O returned KB-3-1 tox inactive, KB-V1 cytotox inactive, DT40 TDP1 CPT inconclusive and DT40 TDP1 no CPT 9.2µM*.
COc1ccc(NS(=O)(=O)c2cc(NC(=O)c3ccco3)ccc2N2CCCCC2)cc1 was read as HT1080-NT tox -25%, KB-3-1 tox 21µM*, HT1080 IDH1KD tx inconclusive, KB-V1 cytotox inactive, DT40 TDP1 CPT inconclusive and DT40 TDP1 no CPT 18µM*.
For Cc1ccc2cc3cc(C(=O)N4CCN(c5ccccc5)CC4)oc3nc2c1 the results were DT40 TDP1 CPT -3% and DT40 TDP1 no CPT inconclusive.
For CC(C)N(C(=O)[C@H]1C[C@H](CC(=O)NCCCn2ccnc2)C(=O)N2CCc3c([nH]c4ccc(Cl)cc34)[C@]12C)C(C)C the results were HT1080-NT tox -13%, KB-3-1 tox inactive, HT1080 IDH1KD tx -28%, KB-V1 cytotox inactive, DT40 TDP1 CPT inconclusive and DT40 TDP1 no CPT 18µM*.
`CC(=O)Nc1ccc(NC(=O)C(=O)c2cn(CC(=O)N3CCCC3)c3ccccc23)cc1` gave HT1080-NT tox 1%, KB-3-1 tox inactive, HT1080 IDH1KD tx -16%, KB-V1 cytotox inactive, DT40 TDP1 CPT 0% and DT40 TDP1 no CPT -21%.
